Calls of active or inactive are those of the source.

Experiment [1] in a line: binders of probe aFSTL3 on microarray, primary screen, stem cell growth factor project, biochemical, small-molecule microarray, fluorescence 635/667 (AID 1064).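 Also: measures binding of the biotinylated anti-FSTL3 antibody to printed compounds.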 As to conditions: higher = more signal.
The nature of experiment [2]: binders from COS7 lysate, DM2A8 probe, primary screen, torsin A project, cell lysate, small-molecule microarray, fluorescence 635/667 (AID 1065). As to conditions: higher = more signal, COS7 lysate expressing mutant human TOR1A.
Experiment [3] is described as follows: binders of probe aFGF2 on microarray, primary screen, stem cell growth factor project, biochemical, small-molecule microarray, fluorescence 635/667 (AID 1067).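 Also: measures binding of biotinylated aFGF2 protein to printed compounds on slides; z-score merges feature fluorescence and signal-to-noise across triplicate slides.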 As to conditions: higher = more signal.
Experiment [4] is described as follows: binders of probe aFGF10 on microarray, primary screen, stem cell growth factor project, biochemical, small-molecule microarray, fluorescence 635/667 (AID 1071).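 Also: score merges 667 nm spot intensity and signal to noise from triplicate slides.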 The note with it: higher = more signal.
In experiment [5] the target is Neurogenic locus notch homolog protein 2 (Homo sapiens) (UniProt Q04721). Put plainly: Notch2 binders on small-molecule microarrays, primary screen, biochemical, small-molecule microarray, 635 nm fluorescence, stem cell growth factors (AID 1073). As to conditions: Notch2 binding, higher = more signal.
Experiment [6] concerns the target Pro-neuregulin-1, membrane-bound isoform (Homo sapiens) (UniProt Q02297). Briefly: NRG1 binders on small-molecule microarrays, primary screen, psychiatric disease protein project, biochemical, small-molecule microarray, fluorescence 635/667 (AID 1075).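 Also: score combines 667 nm spot fluorescence with signal to noise.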 As to conditions: NRG1 binding, 635 nm fluorescence, higher = more signal.
The subject of experiment [7] is Neuregulin-1 EGF-like domain. Briefly: binders of neuregulin-1 EGF-like domain, primary screen, biochemical, small-molecule microarray, 635 nm fluorescence (AID 1081).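 Also: binding of the protein to compounds printed on small-molecule microarray slides.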 The note with it: small-molecule microarray binding, higher = more signal.
A short description of experiment [8]: FRG1 promoter luciferase signal modulators, primary screen, FRG1 inhibition for FSHD, cell-based, C2C12 myotubes, firefly/Renilla luciferase, luminescence (AID 1084). The note with it: higher = more signal, called active from +8 up or from −8 down.
The nature of experiment [9]: binders of probe aFST on microarray, primary screen, stem cell growth factor project, biochemical, small-molecule microarray, fluorescence 635/667 (AID 1086).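 Also: score merges 667 nm fluorescence with signal-to-noise of each printed compound spot.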 The note with it: higher = more signal.
Experiment [10] can be described thus: binders of probe aHhip on microarray, primary screen, stem cell growth factor project, biochemical, small-molecule microarray, fluorescence 635/667 (AID 1087).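 Also: score merges spot fluorescence at 667nm with spot signal to noise ratio.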 The note with it: higher = more signal.
For experiment [11], the system named is PRMT1 (protein arginine N-methyltransferase 1). Briefly: PRMT1 binders on small-molecule microarrays, primary screen, biochemical, small-molecule microarray, 635 nm fluorescence (AID 1088).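 Also: binding of Prmt1 protein to compounds spotted on small-molecule microarray slides.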 As to conditions: small-molecule microarray binding, higher = more signal.
A short description of experiment [12]: yeast growth modulation, basal conditions, primary screen, YJM789 clinical isolate, OD600, 24 h (AID 1089).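 Also: growth of clinical yeast isolate S. cerevisiae YJM 789 seeded 1000 cells per well; test concentration not given here.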 The note with it: S. cerevisiae YJM789 growth, higher = more signal, called active from +8 up or from −8 down.
Experiment [13] is described as follows: fission yeast growth modulation, primary screen, strain 972, OD600, 24 h, no modulator (AID 1090).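 Also: basal condition with compound alone and no growth modifier present; test concentration not given here.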 As to conditions: S. pombe 972 growth, higher = more signal, called active from +8 up or from −8 down.
Experiment [14] is described as follows: S. cerevisiae growth modulation with rapamycin, primary screen, strain BY4716, OD600, 96 h (AID 1091). Also: test concentration not given here. As to conditions: higher = more signal, called active from +8 up or from −8 down.
Experiment [15] deals with Torsin-1A-interacting protein 2 (Homo sapiens) (UniProt Q8NFQ8). Put plainly: LULL1 binders on small-molecule microarray, primary screen, cell lysate, human LULL1 lysate, 635/667 nm fluorescence (AID 1092).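 Also: probe is lysate of COS7 cells overexpressing human LULL1; score merges per-feature 667 nm fluorescence with signal-to-noise.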 As to conditions: hLULL1 lysate binding, 635 nm fluorescence, higher = more signal.
Sequence of Torsin-1A-interacting protein 2 (Homo sapiens) (Q8NFQ8 whole entry, looked up): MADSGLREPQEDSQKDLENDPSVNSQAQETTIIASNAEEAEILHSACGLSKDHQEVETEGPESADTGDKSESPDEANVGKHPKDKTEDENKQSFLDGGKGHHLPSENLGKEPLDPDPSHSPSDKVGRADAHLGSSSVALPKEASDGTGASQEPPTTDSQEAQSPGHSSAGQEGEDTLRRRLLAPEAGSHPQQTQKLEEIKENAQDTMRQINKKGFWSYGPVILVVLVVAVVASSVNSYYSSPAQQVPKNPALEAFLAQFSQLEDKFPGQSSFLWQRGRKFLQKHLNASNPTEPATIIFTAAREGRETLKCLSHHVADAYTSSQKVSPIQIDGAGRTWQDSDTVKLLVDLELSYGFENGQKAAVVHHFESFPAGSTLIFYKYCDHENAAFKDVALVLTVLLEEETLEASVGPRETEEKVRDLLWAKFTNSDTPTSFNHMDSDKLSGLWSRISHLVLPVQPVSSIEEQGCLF
The nature of experiment [16]: E. coli growth modulation, two-sided OD650, primary screen, E. coli filamentation project, strain DRC41, 24 h (AID 1093).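 Also: MC1000 strain lacking acrAB efflux and sulA so SOS filamentation is blocked; test concentration not given here.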 The note with it: OD650, 24 h, higher = more signal, called active from +8 up or from −8 down.
A short description of experiment [17]: small-molecule microarray binders of probe aLefty2, primary screen, biochemical, biotinylated probe, 635/667 nm fluorescence (AID 1094).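 Also: score merges spot fluorescence near 667 nm with spot signal-to-noise ratio.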 The note with it: higher = more signal.
The subject of experiment [18] is Noggin (protein binding on small-molecule microarray). Put plainly: Noggin binders on small-molecule microarray, primary screen, biochemical, 635/667 nm fluorescence (AID 1095).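 Also: score merges 667 nm feature fluorescence with signal to noise over triplicate slides.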 As to conditions: 635 nm fluorescence, higher = more signal.
Experiment [19] deals with Neurogenic locus notch homolog protein 3 (Homo sapiens) (UniProt Q9UM47). Briefly: NOTCH3 binders on small-molecule microarray, primary screen, biochemical, 635/667 nm fluorescence (AID 1096). As to conditions: NOTCH3 binding, 635 nm fluorescence, higher = more signal.
Sequence of Neurogenic locus notch homolog protein 3 (Homo sapiens) (Q9UM47 whole entry, looked up): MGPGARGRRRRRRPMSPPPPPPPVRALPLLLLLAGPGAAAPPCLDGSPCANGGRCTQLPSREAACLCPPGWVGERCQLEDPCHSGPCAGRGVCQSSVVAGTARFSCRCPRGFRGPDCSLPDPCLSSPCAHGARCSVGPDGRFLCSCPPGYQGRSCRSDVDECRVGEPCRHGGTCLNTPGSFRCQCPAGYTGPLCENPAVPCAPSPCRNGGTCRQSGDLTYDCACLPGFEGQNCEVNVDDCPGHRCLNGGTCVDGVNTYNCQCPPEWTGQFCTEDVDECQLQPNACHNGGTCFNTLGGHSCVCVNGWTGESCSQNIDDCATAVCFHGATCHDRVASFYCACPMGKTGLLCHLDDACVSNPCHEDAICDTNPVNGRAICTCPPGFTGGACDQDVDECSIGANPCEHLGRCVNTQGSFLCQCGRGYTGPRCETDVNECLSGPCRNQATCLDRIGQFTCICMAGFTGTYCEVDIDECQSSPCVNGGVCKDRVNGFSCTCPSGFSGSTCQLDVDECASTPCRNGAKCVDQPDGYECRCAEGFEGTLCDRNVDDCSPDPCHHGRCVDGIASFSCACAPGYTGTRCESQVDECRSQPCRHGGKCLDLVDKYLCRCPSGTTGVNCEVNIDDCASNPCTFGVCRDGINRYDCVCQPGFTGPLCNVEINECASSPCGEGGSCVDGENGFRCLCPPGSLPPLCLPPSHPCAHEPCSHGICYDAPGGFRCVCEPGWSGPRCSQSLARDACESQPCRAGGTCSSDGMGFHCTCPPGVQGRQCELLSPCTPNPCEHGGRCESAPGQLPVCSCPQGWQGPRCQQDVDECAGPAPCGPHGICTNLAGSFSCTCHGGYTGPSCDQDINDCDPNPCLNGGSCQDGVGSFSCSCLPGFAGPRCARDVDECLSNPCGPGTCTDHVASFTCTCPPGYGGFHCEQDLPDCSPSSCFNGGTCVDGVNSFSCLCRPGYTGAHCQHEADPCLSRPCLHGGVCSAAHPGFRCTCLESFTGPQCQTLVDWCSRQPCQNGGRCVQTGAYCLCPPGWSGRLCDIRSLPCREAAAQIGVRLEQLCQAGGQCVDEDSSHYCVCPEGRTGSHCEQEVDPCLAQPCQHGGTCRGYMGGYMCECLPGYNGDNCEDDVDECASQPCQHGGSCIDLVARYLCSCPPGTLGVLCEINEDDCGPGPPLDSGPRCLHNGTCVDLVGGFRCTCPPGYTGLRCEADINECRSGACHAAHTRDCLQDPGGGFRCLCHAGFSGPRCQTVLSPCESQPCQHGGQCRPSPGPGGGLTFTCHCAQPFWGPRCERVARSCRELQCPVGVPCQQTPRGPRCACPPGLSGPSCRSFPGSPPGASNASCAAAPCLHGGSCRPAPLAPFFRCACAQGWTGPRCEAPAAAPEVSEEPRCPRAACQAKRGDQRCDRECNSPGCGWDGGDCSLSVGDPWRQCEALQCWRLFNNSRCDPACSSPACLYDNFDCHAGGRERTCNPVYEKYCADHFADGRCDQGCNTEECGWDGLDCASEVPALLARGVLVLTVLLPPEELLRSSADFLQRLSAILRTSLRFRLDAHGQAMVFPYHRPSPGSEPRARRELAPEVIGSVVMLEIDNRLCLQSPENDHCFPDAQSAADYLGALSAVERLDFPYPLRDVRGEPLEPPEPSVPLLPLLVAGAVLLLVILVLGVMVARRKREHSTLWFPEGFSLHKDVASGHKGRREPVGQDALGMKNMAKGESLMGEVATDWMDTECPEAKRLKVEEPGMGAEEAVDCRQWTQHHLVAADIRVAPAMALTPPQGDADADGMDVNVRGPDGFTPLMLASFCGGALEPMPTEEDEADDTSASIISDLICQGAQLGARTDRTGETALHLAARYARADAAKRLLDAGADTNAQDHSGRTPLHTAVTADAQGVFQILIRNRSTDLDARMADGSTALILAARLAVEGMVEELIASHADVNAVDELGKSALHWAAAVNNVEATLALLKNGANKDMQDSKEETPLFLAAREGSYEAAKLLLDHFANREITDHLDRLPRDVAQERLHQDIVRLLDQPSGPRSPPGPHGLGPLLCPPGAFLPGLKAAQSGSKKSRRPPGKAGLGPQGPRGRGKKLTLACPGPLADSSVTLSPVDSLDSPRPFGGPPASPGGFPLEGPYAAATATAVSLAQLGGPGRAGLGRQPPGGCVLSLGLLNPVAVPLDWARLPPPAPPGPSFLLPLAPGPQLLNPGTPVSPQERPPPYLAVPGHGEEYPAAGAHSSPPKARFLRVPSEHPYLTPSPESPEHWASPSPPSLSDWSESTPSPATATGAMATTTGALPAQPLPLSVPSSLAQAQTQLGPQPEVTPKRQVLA
A short description of experiment [20]: small-molecule microarray binders of probe aEGFR, primary screen, biochemical, biotinylated probe, 635/667 nm fluorescence (AID 1097).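 Also: probe is a biotinylated anti-EGFR antibody binding compounds printed on slides; score combines fluorescence near 667 nm and signal to noise of each spot.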 The note with it: higher = more signal.

Sequence of Pro-neuregulin-1, membrane-bound isoform (Homo sapiens) (Q02297 whole entry, looked up, the tested form may be a part, canonical isoform): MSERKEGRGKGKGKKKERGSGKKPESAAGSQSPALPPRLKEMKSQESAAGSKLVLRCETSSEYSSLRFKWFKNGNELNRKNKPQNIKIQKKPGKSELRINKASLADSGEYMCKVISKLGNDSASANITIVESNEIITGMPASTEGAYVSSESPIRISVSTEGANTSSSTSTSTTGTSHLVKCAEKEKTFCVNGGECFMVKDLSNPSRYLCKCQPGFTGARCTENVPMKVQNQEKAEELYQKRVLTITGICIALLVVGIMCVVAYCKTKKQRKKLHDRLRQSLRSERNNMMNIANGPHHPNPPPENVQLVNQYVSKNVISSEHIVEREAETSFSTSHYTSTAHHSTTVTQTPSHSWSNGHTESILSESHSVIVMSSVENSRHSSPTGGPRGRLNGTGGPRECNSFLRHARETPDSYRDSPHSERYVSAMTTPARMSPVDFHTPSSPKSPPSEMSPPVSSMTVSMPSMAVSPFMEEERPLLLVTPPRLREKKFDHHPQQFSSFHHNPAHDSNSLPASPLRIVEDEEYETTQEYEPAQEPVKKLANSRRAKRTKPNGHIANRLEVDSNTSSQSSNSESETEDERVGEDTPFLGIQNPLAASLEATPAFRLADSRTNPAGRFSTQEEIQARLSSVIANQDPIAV

Take `CCCc1cc2c(n1Cc1cc(F)cc(F)c1)C(C)C1CN(C(=O)c3ccccc3)C(C)(C(=O)OC)C21` (stereo not given): the composite z-score in experiment [1] was 1.25; in experiment [2], 1.77; in experiment [3], 0.256; in experiment [4] it was 0.426; in experiment [5] it was 1.71; in [6] it was 1.62. Besides, the composite z-score worked out at 1.18 in [7]; 1.58 in [9]; 0.441 in experiment [10]; 0.497 in experiment [11]; 3.11 in experiment [15]; 1.02 in experiment [17]. Moreover, the composite z-score is -0.266 in [18], 1.03 in [19] and 0.249 in experiment [20]. Further, the z-score in [8] was 0.0046 (inactive); in experiment [12], 0.149 (inactive); in experiment [13], 0.744 (inactive); in [14], 0.734 (inactive); in experiment [16] it was -0.738 (inactive).
`COC(=O)C(CC#Cc1ccc2c(c1)[C@]1(C(=O)N2)[C@H](C(=O)Nc2nc3ccccc3s2)[C@H]2C(=O)O[C@H](c3ccccc3)[C@H](c3ccccc3)N2[C@@H]1c1ccccc1OCCO)C(=O)OC`: the composite z-score in experiment [1] came to 0.0102; in experiment [2], 0.628; in [3], 0.0941; in experiment [4] it was 1.12; in experiment [5], 1.26; in [6] it was 1.07. The composite z-score in experiment [7] is 1.31; in [9], 0.709; in experiment [10] it was -0.0296; in experiment [11], 1.55; in [15] it was 2.69; in [17], 0.0293. The composite z-score was 0.485 in [18], 1.08 in experiment [19] and -0.0244 in experiment [20]. The z-score in [8] is 1.43 (inactive); in [12] it was 1.35 (inactive); in [13] it was 1.12 (inactive); in experiment [14], 1.39 (inactive); in [16] it was -0.404 (inactive).
As to `O=C1C2C=CC(C(O)CCc3ccccc3)N(Nc3ccccc3F)C2C(=O)N1c1ccccc1` (stereo not given), the composite z-score in experiment [1] is -0.114; in experiment [2] it was 0.203; in experiment [3], 0.179; in experiment [4] it was 0.763; in experiment [5], 1.68; in [6] it was 0.572. Further, the composite z-score in [7] was 1.15; in experiment [9], 1.16; in experiment [10], -0.191; in [11], 1.49; in [15] it was 3.28; in experiment [17], 0.183. Also, the figures for the composite z-score in experiment [18], in experiment [19] and in [20] were 0.279, 1.08 and 0.0059, respectively. The z-score is 0.957 (inactive) in experiment [8]; -0.566 (inactive) in experiment [12]; 0.624 (inactive) in experiment [13]; -0.378 (inactive) in [14]; -0.0741 (inactive) in [16].
In the case of `O=C1C[C@@](C(=O)NCCN2CCOCC2)(c2ccc([N+](=O)[O-])cc2)[C@@H](c2ccc(CO)cc2I)N1CC12CC3CC(CC(C3)C1)C2`, the composite z-score in [1] is -0.168; in [2], 0.47; in experiment [3], 0.0232; in experiment [4] it was 0.569; in experiment [5], 0.926; in experiment [6], 1.64. The composite z-score was 1.37 in experiment [7]; 0.45 in experiment [9]; 0.192 in experiment [10]; 1.54 in experiment [11]; 3.2 in [15]; -0.112 in experiment [17]. Also, the composite z-score in experiment [18] was 1.2; in [19] it was 1.08; in experiment [20], -0.0381. Besides, the z-score in [8] is -2.84 (inactive); in experiment [12], -24.9 (active); in experiment [13] it was -5.93 (inactive); in experiment [14] it was 0.0788 (inactive); in experiment [16], -0.981 (inactive).
In the case of `COC(=O)C(CC#Cc1ccc2c(c1)[C@]1(C(=O)N2)[C@H](C(=O)Nc2nc3ccccc3s2)[C@H]2C(=O)O[C@H](c3ccccc3)[C@H](c3ccccc3)N2[C@@H]1c1ccc(O)cc1)C(=O)OC`, the composite z-score in experiment [1] was -0.485; in experiment [2], 0.919; in [3], 0.0495; in experiment [4], 0.621; in experiment [5], 1.33; in experiment [6], 1.37. Moreover, the composite z-score in [7] was 1.36; in experiment [9], 0.688; in experiment [10], -0.0618; in experiment [11] it was 1.55; in experiment [15], 2.82; in [17] it was -0.0258. For the same molecule, the figures for the composite z-score in experiment [18], in [19] and in experiment [20] were 0.709, 1.03 and 0.221, respectively. The z-score in experiment [8] was 1.28 (inactive); in experiment [12], 0.424 (inactive); in experiment [13], 0.301 (inactive); in [14] it was 0.746 (inactive); in experiment [16], -1.05 (inactive).

For the origin of these results see PubChem BioAssay.
